Laboratory results as given in the antibiotic and cytotoxicity screens of Wong et al. (2023).
In all, about 39,000 compounds went through this assay and about 1,500 (3.8%) were called active. The list comes from a sample in which actives are over-represented; it also holds similar structures and randomly drawn compounds.

What follows are compounds tested on HSkMC (human skeletal muscle cells) (assay: cytotoxicity call (relative viability < 0.9)). Settings: 10 µM.
In the case of `C[C@@H]1CN([C@H](C)CO)C(=O)c2cccc(NC(=O)C3CCCCC3)c2O[C@H]1CN(C)Cc1ccc(Oc2ccccc2)cc1`, the cytotoxicity call is reported as “inactive”. With `Cc1ccc(S(=O)(=O)Nc2ccc3c(c2)CC(=O)N([C@H](C)CO)C[C@@H](C)[C@H](CN(C)Cc2ccc(Cl)c(Cl)c2)O3)cc1` the cytotoxicity call was “inactive”. In the case of `C[C@@H]1CN([C@@H](C)CO)C(=O)c2cccc(NC(=O)Nc3cccc4ccccc34)c2O[C@H]1CN(C)C(=O)NC1CCCCC1`, the cytotoxicity call is reported as “inactive”. `S=C(NCCCc1cnc[nH]1)NCCCN(Cc1ccc(Cl)c(Cl)c1)c1ccc(Br)cn1` was tested, and the cytotoxicity call was “active”. For `COc1ccc([Si](C)(C)[C@H]2[C@H](CCO)O[C@@]3(C(=O)N(Cc4ccccc4)c4ccc(N(C=O)c5ccccc5)cc43)[C@@H]2C)cc1`, the cytotoxicity call was “inactive”. For `C[C@H]1CN([C@@H](C)CO)C(=O)c2cccc(NS(=O)(=O)c3cccs3)c2O[C@@H]1CN(C)S(=O)(=O)c1cn(C)cn1`, the cytotoxicity call was “inactive”. For `C[C@H](CO)N1C[C@H](C)[C@@H](CN(C)C(=O)Nc2ccc(F)cc2)Oc2ccc(NC(=O)C3CC3)cc2CC1=O`, the cytotoxicity call was “inactive”. For `CCCN(C)C[C@H]1OCCCC[C@H](C)Oc2ccc(NS(=O)(=O)c3cn(C)cn3)cc2C(=O)N([C@H](C)CO)C[C@H]1C`, the cytotoxicity call was “inactive”. With `C[C@H](CO)N1C[C@H](C)[C@H](CN(C)CC2CCCCC2)Oc2c(NC(=O)c3nc4ccccc4s3)cccc2C1=O` the cytotoxicity call was “inactive”. `C[C@@H]1CCCCO[C@H](CN(C)Cc2ccc(Cl)c(Cl)c2)[C@@H](C)CN([C@H](C)CO)C(=O)c2cc(NC(=O)c3ccncc3)ccc2O1` was tested, and the cytotoxicity call was “inactive”. In the case of `COCC(=O)N(C)C[C@H]1Oc2cc(C#C[C@H](C)O)ccc2S(=O)(=O)N([C@@H](C)CO)C[C@@H]1C`, the cytotoxicity call is reported as “inactive”. `Cc1ccc(S(=O)(=O)Nc2ccc3c(c2)C(=O)N([C@H](C)CO)C[C@H](C)[C@@H](CN(C)Cc2ccc(Cl)c(Cl)c2)O3)cc1` was tested, and the cytotoxicity call was “inactive”. With `Cc1ccc(S(=O)(=O)Nc2ccc3c(c2)C(=O)N([C@H](C)CO)C[C@H](C)[C@@H](CN(C)C(=O)CCC(F)(F)F)OCCCC[C@@H](C)O3)cc1` the cytotoxicity call was “inactive”. With `COc1ccccc1C(=O)Nc1ccc2c(c1)C(=O)N(C)[C@H]1CC[C@H](CC(=O)NCc3ccc(Cl)c(Cl)c3)O[C@@H]1CO2` the cytotoxicity call was “inactive”. For `Cc1ccc(Oc2nnc(-c3cccs3)c3ccccc23)cc1`, the cytotoxicity call was “inactive”. For `Cc1cc([N+](=O)[O-])nn1CC(=O)N1CCOCC1`, the cytotoxicity call was “inactive”. For `C[C@H]1CCCCO[C@@H](CN(C)Cc2ccccc2)[C@@H](C)CN([C@@H](C)CO)C(=O)c2cc(NC(=O)Nc3ccc(C(F)(F)F)cc3)ccc2O1`, the cytotoxicity call was “active”. For `COc1ccc(S(=O)(=O)Nc2ccc3c(c2)C(=O)N([C@H](C)CO)C[C@H](C)[C@@H](CN(C)S(=O)(=O)c2ccc(OC)cc2)O3)cc1`, the cytotoxicity call was “inactive”. For `C[C@H]1CN([C@@H](C)CO)S(=O)(=O)c2ccc(C3=CCCCC3)cc2O[C@H]1CN(C)S(=O)(=O)c1cn(C)cn1`, the cytotoxicity call was “inactive”. `Cc1ccc(S(=O)(=O)Nc2ccc3c(c2)CC(=O)N([C@@H](C)CO)C[C@@H](C)[C@H](CN(C)Cc2ccc(Oc4ccccc4)cc2)O3)cc1` was tested, and the cytotoxicity call was “inactive”. With `CC(=O)N(C)C[C@H]1Oc2ncc(C#CC(C)(C)O)cc2C(=O)N([C@H](C)CO)C[C@H]1C` the cytotoxicity call was “inactive”. In the case of `Oc1c(Cl)cc(Cl)c(Cl)c1Cc1c(O)c(Cl)cc(Cl)c1Cl`, the cytotoxicity call is reported as “active”. In the case of `CC1(C)CCC(c2ccc(Cl)cc2)=C(CN2CCN(c3ccc(C(=O)NS(=O)(=O)c4ccc(N[C@H](CCN5CCOCC5)CSc5ccccc5)c(S(=O)(=O)C(F)(F)F)c4)cc3)CC2)C1`, the cytotoxicity call is reported as “active”.
